# From PubChem BioAssay (NCATS)
# A number with no mark means an inactive call. Inconclusive results are not listed. Activity calls are given as the source filed them. Unless noted, calls follow the shape of the dose curve; as a rule, active = well fitted curve in the direction sought with a large enough effect; inconclusive = small, poorly fitted or top-dose-only effect, or another doubt; inactive = no such curve, though single readings can be large; an effect the other way counts as inactive or inconclusive.
# Columns and labels:
# [1] = Cell Viability - LYMP1-003 - Assay at 40 hr (AID 964); also: potency is read from the fitted curve at half-maximal effect; nearly all actives have a fitted effect of over 60% in size
# How it was run: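 Human lymphoblastoid LYMP1-003 cells, 2500/well in complete medium, rested 5 hr at 37 C, then exposed to compounds for 40 hr at 37 C. Viability read as intracellular ATP by CellTiter-Glo luminescence; AC50 from Hill fits of concentration-response data.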
# [2] = Cell Viability - LYMP2-003 (AID 965);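 also: potency is read from the fitted curve at half-maximal effect; cells exposed to compounds for 24 h before reading; nearly all actives have a fitted effect of over 50% in size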
# How it was run: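 CellTiter-Glo luminescence (cellular ATP) after 24 h compound exposure at 37 C in complete medium; 2500 cells/well, 5 h settling beforehand. Concentration-response fitted to standard Hill equation for AC50. Tetraoctylammonium bromide served as positive control.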
# [3] = Cell Viability - LYMP2-004 (AID 966); also: potency is read from the fitted curve at half-maximal effect; nearly all actives have a fitted effect of over 65% in size
# How it was run: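 Human lymphoblastoid cells (2500/well) in complete medium were treated with compounds for 24 hr at 37 C, then intracellular ATP was measured by CellTiter-Glo luminescence. AC50 values came from Hill-equation fits of concentration-response data.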
# [4] = Cell Viability - LYMP2-005 (AID 967); also: potency is read from the fitted curve at half-maximal effect
# How it was run: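 Steps: seed 2500 LYMP2-005 cells/well, incubate 5 h at 37 C, add compound, incubate 24 h at 37 C, add CellTiter-Glo, wait 30 min at RT, read luminescence. Concentration-response data fitted to Hill equation for AC50.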
# [5] = Cell Viability - LYMP2-009 (AID 968); also: potency is read from the fitted curve at half-maximal effect; nearly all actives have a fitted effect of over 55% in size
# [6] = Cell Viability - LYMP2-011 (AID 969); also: potency is read from the fitted curve at half-maximal effect; nearly all actives have a fitted effect of over 60% in size
# How it was run: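 Human lymphoblastoid cells (2500/well) were plated in complete medium, preincubated 5 hr at 37 C, then exposed to compounds for 24 hr at 37 C. Intracellular ATP was read by CellTiter-Glo luminescence, and AC50 came from Hill-equation concentration-response fits.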
# [7] = Cell Viability - LYMP2-013 (AID 970); also: potency is read from the fitted curve at half-maximal effect; nearly all actives have a fitted effect of over 55% in size
# How it was run: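 Human lymphoblastoid cells, 2500/well, were preincubated 5 hr at 37 C, then treated with compounds for 24 hr at 37 C in complete medium. Intracellular ATP was read by CellTiter-Glo luminescence; AC50 from Hill-equation fits of concentration-response data.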
# [8] = Cell Viability - LYMP2-015 (AID 971); also: potency is read from the fitted curve at half-maximal effect; nearly all actives have a fitted effect of over 55% in size
# How it was run: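 Human lymphoblastoid cells (2500/well) in complete medium were preincubated 5 hr at 37 C, then compound-treated 24 hr at 37 C. Intracellular ATP was read by CellTiter-Glo luminescence after 30 min at room temperature; AC50 came from Hill-equation concentration-response fits.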
# [9] = Cell Viability - LYMP2-017 (AID 972); also: potency is read from the fitted curve at half-maximal effect; nearly all actives have a fitted effect of over 55% in size
# How it was run: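 Human lymphoblastoid cells (2500/well) were seeded in complete medium, held 5 hr at 37 C, then exposed to compounds for 24 hr at 37 C. Intracellular ATP was read by CellTiter-Glo luminescence after 30 min at room temperature, with AC50 values from Hill-equation fits.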
# [10] = Cell Viability - LYMP2-019 (AID 973)
# How it was run: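 Human lymphoblastoid cells were seeded at 2500 cells/well, preincubated 5 hr at 37 C, then exposed to compounds for 24 hr at 37 C in complete medium. Intracellular ATP was measured by CellTiter-Glo luminescence; AC50 from Hill fits.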
# [11] = Cell Viability - LYMP2-021 (AID 974)
# How it was run: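 Human lymphoblastoid cells (2500/well) were preincubated 5 hr at 37 C, then exposed to compounds for 24 hr at 37 C in complete medium. Intracellular ATP was read by CellTiter-Glo luminescence; AC50 came from Hill-equation fits of concentration-response data.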
# [12] = Cell Viability - LYMP2-025 (AID 976); also: potency is read from the fitted curve at half-maximal effect
# How it was run: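 Human lymphoblastoid LYMP2-025 cells (2500/well) were pre-incubated 5 hr at 37 C, then treated with compounds for 24 hr at 37 C in complete medium. Viability was read as intracellular ATP by CellTiter-Glo luminescence; AC50 from Hill fits.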
# [13] = Cell Viability - LYMP2-002 (AID 977); also: potency is read from the fitted curve at half-maximal effect
# How it was run: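 Cytotoxicity is scored as concentration-dependent loss of cellular ATP in a human lymphoblastoid line after 24 hr compound treatment at 37 C. AC50 is obtained by modelling concentration-response data with the Hill equation.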
# [14] = Cell Viability - LYMP2-007 (AID 979);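 also: potency is read from the fitted curve at half-maximal effect; cells exposed to compound for 24 h before reading; nearly all actives have a fitted effect of over 60% in size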
# How it was run: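 Human lymphoblastoid cells (2500/well) were plated in complete medium, incubated 5 hr at 37 C, then exposed to compounds for 24 hr at 37 C. Intracellular ATP was read by CellTiter-Glo luminescence after 30 min at room temperature; AC50 from Hill fits.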
# [15] = Cell Viability - LYMP2-008 (AID 980); also: potency is read from the fitted curve at half-maximal effect; nearly all actives have a fitted effect of over 60% in size
# How it was run: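 Human lymphoblastoid cells (2500/well) were plated, held 5 hr at 37 C, then exposed to compounds for 24 hr at 37 C in complete medium. Intracellular ATP was read by CellTiter-Glo luminescence; AC50 from Hill-fitted concentration-response.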
# [16] = Cell Viability - LYMP2-010 (AID 981)
# How it was run: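 Human lymphoblastoid LYMP2-010 cells (2500/well) were preincubated 5 hr at 37 C, then exposed to compounds for 24 hr at 37 C in complete medium. Intracellular ATP was measured by CellTiter-Glo luminescence after 30 min at room temperature; AC50 from Hill-fitted concentration-response.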
# [17] = Cell Viability - LYMP2-012 (AID 982)
# [18] = Cell Viability - LYMP2-014 (AID 983); also: potency is read from the fitted curve at half-maximal effect; nearly all actives have a fitted effect of over 50% in size
# How it was run: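 Human lymphoblastoid cells (2500/well) were pre-incubated 5 hr at 37 C, then exposed to compounds in complete medium for 24 hr at 37 C. Intracellular ATP was read by CellTiter-Glo luminescence after 30 min at room temperature; AC50 from Hill fits.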
# [19] = Cell Viability - LYMP2-016 (AID 984)
# How it was run: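 qHTS, 1536-well: 2500 LYMP2-016 cells/well, 5 hr 37 C, compound added, 24 hr 37 C, CellTiter-Glo 30 min RT, luminescence. Tetraoctylammonium bromide positive control. AC50 via Hill fit.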
# [20] = Cell Viability - LYMP2-018 (AID 985);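 also: potency is read from the fitted curve at half-maximal effect; compound exposure lasted 24 hr at 37 °C; nearly all actives have a fitted effect of over 50% in size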
# How it was run: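 Human lymphoblastoid cells (2500/well) were pre-incubated 5 hr at 37 C, then exposed to compounds for 24 hr at 37 C in complete medium. Viability was read as intracellular ATP by CellTiter-Glo luminescence; AC50 values came from Hill-equation fits.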
# [21] = Cell Viability - LYMP2-020 (AID 986)
# How it was run: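 Human lymphoblastoid cells, 2500/well, were pre-incubated 5 hr at 37 C, then exposed to compounds for 24 hr at 37 C in complete medium. Intracellular ATP was read by CellTiter-Glo luminescence, and AC50 was derived by Hill fitting of concentration-response data.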
# [22] = Cell Viability - LYMP2-022 (AID 987)
# How it was run: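 Human lymphoblastoid cells, 2500/well, preincubated 5 hr at 37 C, then exposed to compounds over a concentration range for 24 hr at 37 C in complete medium. Viability read as intracellular ATP by CellTiter-Glo luminescence after 30 min at room temperature; AC50 from Hill fits.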
# [23] = Cell Viability - LYMP2-026 (AID 989); also: potency is read from the fitted curve at half-maximal effect; nearly all actives have a fitted effect of over 50% in size
# How it was run: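 Human lymphoblastoid cells (2500/well) in complete medium were preincubated 5 hr at 37 C, then exposed to compounds for 24 hr at 37 C. Cellular ATP was read by CellTiter-Glo luminescence; AC50 from Hill-equation fits of concentration-response data.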
# [24] = Cell Viability - LYMP1-002 - Assay at 24 hr (AID 993); also: potency is read from the fitted curve at half-maximal effect
# How it was run: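 Human lymphoblastoid LYMP1-002 cells, 2500/well in complete medium, were treated with compounds for 24 h at 37 C; intracellular ATP was read by CellTiter-Glo luminescence. AC50 values came from Hill-equation fits of qHTS concentration-response data.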
# [25] = Cell Viability - LYMP1-002 - Assay at 40 hr (AID 994)
# How it was run: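 Human lymphoblastoid cells, 2500/well in complete medium, were preincubated 5 hr at 37 C, then exposed to compounds for 40 hr at 37 C. Intracellular ATP was read by CellTiter-Glo luminescence after 30 min at room temperature; AC50 from Hill-equation fits.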
# [26] = target: Bile acid receptor (Homo sapiens) (UniProt Q96RI1); assay: qHTS assay for small molecule antagonists of farnesoid X receptor signaling (AID 588526; calls by dose curve; also: % is scaled to controls: 0 for no effect and ±100 for the full control effect)
# Bile acid receptor (Homo sapiens), sequence (Q96RI1 whole entry, looked up): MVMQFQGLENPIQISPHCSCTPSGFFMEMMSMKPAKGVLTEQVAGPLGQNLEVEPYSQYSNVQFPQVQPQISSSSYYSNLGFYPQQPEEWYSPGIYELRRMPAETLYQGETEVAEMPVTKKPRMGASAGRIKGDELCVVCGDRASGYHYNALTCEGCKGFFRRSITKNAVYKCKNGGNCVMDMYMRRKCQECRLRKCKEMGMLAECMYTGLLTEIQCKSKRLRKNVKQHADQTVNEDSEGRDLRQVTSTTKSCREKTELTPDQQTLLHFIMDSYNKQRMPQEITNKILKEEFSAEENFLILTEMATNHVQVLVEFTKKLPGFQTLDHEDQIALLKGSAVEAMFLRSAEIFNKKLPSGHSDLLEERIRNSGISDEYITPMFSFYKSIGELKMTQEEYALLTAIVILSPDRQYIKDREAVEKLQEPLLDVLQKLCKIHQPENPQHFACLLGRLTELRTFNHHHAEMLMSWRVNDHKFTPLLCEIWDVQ
# How it was run: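 Beta-lactamase reporter antagonist mode: HEK293T FXR-UAS-bla cells, titrated compound, CDCA stimulation, 16 h 37 C, CCF4 dye 2 h RT. Data normalized to CDCA 50 uM and DMSO; Hill-fit IC50.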
# [27] = target: Peroxisome proliferator-activated receptor gamma (Homo sapiens) (UniProt P37231); assay: qHTS assay for small molecule agonists of peroxisome proliferator-activated receptor gamma signaling (AID 588536; active = well fitted curve in the direction sought with a large enough effect in the signal ratio, with a control signal flat, not every such curve was filed as active; the % refers to the signal ratio;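 also: 0% = DMSO basal wells and 100% = rosiglitazone at 2 µM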)
# Peroxisome proliferator-activated receptor gamma (Homo sapiens), sequence (P37231 whole entry, looked up): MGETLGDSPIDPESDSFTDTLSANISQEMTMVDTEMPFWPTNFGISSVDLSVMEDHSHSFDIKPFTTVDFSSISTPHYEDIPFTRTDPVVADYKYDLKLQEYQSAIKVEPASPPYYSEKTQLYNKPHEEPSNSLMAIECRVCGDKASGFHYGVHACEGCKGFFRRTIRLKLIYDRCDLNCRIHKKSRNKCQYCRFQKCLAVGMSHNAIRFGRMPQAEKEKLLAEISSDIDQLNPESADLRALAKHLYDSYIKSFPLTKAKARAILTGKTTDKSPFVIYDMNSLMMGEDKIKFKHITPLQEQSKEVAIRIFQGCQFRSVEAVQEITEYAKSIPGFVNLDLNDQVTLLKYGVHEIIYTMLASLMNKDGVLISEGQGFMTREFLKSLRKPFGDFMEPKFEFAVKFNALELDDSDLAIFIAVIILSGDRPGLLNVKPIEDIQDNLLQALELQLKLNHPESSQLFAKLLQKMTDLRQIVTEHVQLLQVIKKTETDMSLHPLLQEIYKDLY
# How it was run: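 PPAR-gamma-UAS-bla HEK293 cells in medium with 1% charcoal/dextran-treated FBS were exposed to compounds for 16 h at 37 C. Beta-lactamase activity was read with CCF4 substrate (405 nm excitation, 460/530 nm emission).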
# [28] = qHTS assay for small molecule agonists of the antioxidant response element (ARE) signaling pathway (AID 651741; active = well fitted activation curve with a large enough effect in the signal ratio; the % refers to the signal ratio; also: potency is read from the fitted curve at half-maximal effect)
# How it was run: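 Seeding 2,000 ARE-bla HepG2 cells per well preceded a 5 h incubation at 37 C/5% CO2 and a 16 h compound exposure at 37 C. Beta-lactamase reporter activity was then quantified by fluorescence after 2 h with LiveBLAzer B/G FRET substrate.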
# [29] = qHTS assay for small molecule activators of the p53 signaling pathway (AID 651743; active = well fitted activation curve with a large enough effect in the signal ratio, not every such curve was filed as active; the % refers to the signal ratio; also: series mostly up to about 92 µM; % of control where 0% means no effect); conditions: HCT-116 p53RE-bla, beta-lactamase FRET ratio, 16 h; activation: active compounds read high
# How it was run: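 Screen for p53 pathway agonists uses stably transfected p53RE-bla HCT-116 cells, 4,000 per well, treated 16 h at 37 C with compounds in DMSO.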
# [30] = qHTS assay for small molecule disruptors of the mitochondrial membrane potential - 1 hr assay (AID 651754; calls by dose curve; also: potency is read from the fitted curve at half-maximal effect; nearly all actives have a fitted effect of over 35% in size)
# How it was run: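 HepG2 cells, attached overnight at 37C, were exposed to compound or DMSO vehicle for 1 hr at 37C, 5% CO2, then stained with Mito-MPS dye for 30 min. Red aggregate versus green monomer fluorescence reports membrane potential.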
# [31] = qHTS assay for small molecule disruptors of the mitochondrial membrane potential - 5 hr assay (AID 651755; calls by dose curve; also: potency is read from the fitted curve at half-maximal effect; nearly all actives have a fitted effect of over 40% in size)
# How it was run: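 HepG2, 2,000 cells/well, overnight attach; cpd or DMSO 5 hr, 37C/5% CO2; Mito-MPS 30 min 37C; fluor 490/535 + 540/590 nm.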
# [32] = qHTS assay for environmental chemicals that activate the Aryl hydrocarbon Receptor (AhR) signaling pathway (AID 651777); conditions: 1A2-DRE human hepatoma cells, luciferase, 24 h; activation: active compounds read high; also: % of control where 0% means no effect; nearly all actives have a fitted effect of over 15% in size
# How it was run: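 Human hepatoma 1A2-DRE cells, stably carrying a dioxin response element and CYP1A2 promoter driving luciferase, were exposed to compounds for 24 hr at 37 C and 5% CO2. Luciferase signal was then read after 30 min One-Glo at room temperature.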
# [33] = target: Peroxisome proliferator-activated receptor alpha (Homo sapiens) (UniProt Q07869); assay: qHTS assay for small molecule agonists of the peroxisome proliferator-activated receptor alpha (PPARalpha) signaling pathway (AID 651778); conditions: PathHunter PPARalpha complementation, chemiluminescence, 6 h; max response: active compounds read high; also: % of control where 0% means no effect
# Peroxisome proliferator-activated receptor alpha (Homo sapiens), sequence (Q07869 whole entry, looked up): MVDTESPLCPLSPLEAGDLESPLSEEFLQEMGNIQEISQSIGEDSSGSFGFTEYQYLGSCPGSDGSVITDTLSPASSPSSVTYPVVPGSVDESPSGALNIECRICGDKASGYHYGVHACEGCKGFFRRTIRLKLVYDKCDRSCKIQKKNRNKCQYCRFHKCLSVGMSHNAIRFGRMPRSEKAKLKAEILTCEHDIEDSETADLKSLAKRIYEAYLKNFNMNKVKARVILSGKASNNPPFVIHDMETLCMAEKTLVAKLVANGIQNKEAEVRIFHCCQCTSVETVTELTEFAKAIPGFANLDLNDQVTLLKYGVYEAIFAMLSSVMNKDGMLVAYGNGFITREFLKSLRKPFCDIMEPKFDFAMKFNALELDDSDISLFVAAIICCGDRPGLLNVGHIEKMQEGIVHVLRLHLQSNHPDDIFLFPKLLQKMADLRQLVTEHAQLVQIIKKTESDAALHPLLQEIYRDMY
# How it was run: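 Chemiluminescence from complemented enzyme reported PPARalpha activation in cells after 6 hr of compound treatment at 37 C. The detection reagent was incubated for 60 min at room temperature, and compounds were scored as agonists.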
# [34] = target: Nuclear receptor ROR-gamma (Homo sapiens) (UniProt P51449); assay: qHTS assay for small molecule antagonists of the retinoid-related orphan receptor gamma (ROR-gamma) signaling pathway (AID 651802)
# Nuclear receptor ROR-gamma (Homo sapiens), sequence (P51449 whole entry, looked up): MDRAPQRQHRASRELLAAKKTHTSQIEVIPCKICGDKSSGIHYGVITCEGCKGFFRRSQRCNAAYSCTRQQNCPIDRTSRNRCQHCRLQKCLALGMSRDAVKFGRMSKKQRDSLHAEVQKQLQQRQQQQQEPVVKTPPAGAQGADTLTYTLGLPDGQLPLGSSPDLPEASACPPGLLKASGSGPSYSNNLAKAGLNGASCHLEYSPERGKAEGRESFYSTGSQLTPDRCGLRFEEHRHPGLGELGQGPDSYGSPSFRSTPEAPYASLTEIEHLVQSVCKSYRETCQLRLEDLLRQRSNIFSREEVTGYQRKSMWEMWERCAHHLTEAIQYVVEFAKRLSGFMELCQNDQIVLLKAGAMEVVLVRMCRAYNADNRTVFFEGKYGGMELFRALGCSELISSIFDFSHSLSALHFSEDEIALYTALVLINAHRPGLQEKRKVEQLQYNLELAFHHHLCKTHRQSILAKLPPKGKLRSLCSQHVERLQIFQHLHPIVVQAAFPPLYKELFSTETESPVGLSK
# How it was run: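 CHO cells carrying TET-inducible ROR-gamma and an ROR response element–luciferase reporter were exposed to compound, then induced with doxycycline. After 16hr at 37C, luminescence was read; lower signal indicates antagonism.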
# [35] = qHTS assay for small molecule agonists of the antioxidant response element (ARE) signaling pathway measured by Nrf2-dependant transcriptional activity (AID 720636; active = well fitted curve in the direction sought with a large enough effect in the repeat runs; an effect the other way counts as inactive or inconclusive; also: % of control where 0% means no effect)
# How it was run: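 ARE-luc HepG2 cells carrying an Nrf2-responsive luciferase reporter were plated in medium with 1% dialyzed FBS, left 6 hr at 37 C to attach, then exposed to compound for 16 hr. Luciferase luminescence was read after ONE-Glo addition.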
# [36] = qHTS assay for small molecule antagonists of the retinoid-related orphan receptor gamma (ROR-gamma) signaling pathway - cell viability counter screen (AID 720652; active = well fitted curve in the direction sought with a large enough effect in the repeat runs; an effect the other way counts as inactive or inconclusive;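 also: potency is read from the fitted curve at half-maximal effect; compound exposure lasted 16 hr before ATP read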)
# How it was run: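 Counter screen in CHO cells carrying TET-inducible ROR-gamma and an ROR response element-luciferase reporter; cells plated 5 hr, compound pinned, doxycycline added, then 16 hr at 37 C. Viability read as intracellular ATP by CellTiter-Glo luminescence.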
# [37] = qHTS assay for cell viability of HEK293 cells (AID 743288); conditions: ATP luminescence (CellTiter-Glo), 18 h; max response: active compounds read low
# How it was run: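 Environmental chemicals tested in qHTS format against parental HEK293 cells; 18 h treatment, 37 C; read-out ATP luminescence (CellTiter-Glo), 30 min RT development.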
# [38] = qHTS assay for small molecule activators of the human pregnane X receptor (PXR) signaling pathway (AID 720659; call rule not given here; also: 0% is about no effect)
smiles,measurement,setting,value
N=C1C=CC(=C(c2ccc(N)cc2)c2ccc(N)cc2)C=C1,Potency,[1],12.6 µM (active)
same,Potency,[2],15.8 µM (active)
same,Potency,[3],12.6 µM (active)
same,Potency,[4],12.6 µM (active)
same,Potency,[5],7.94 µM (active)
same,Potency,[6],7.94 µM (active)
same,Potency,[7],12.6 µM (active)
same,Potency,[8],10 µM (active)
same,Potency,[9],12.6 µM (active)
same,Potency,[10],7.94 µM (active)
same,Potency,[11],7.94 µM (active)
same,Potency,[12],10 µM (active)
same,Potency,[13],7.94 µM (active)
same,Potency,[14],7.94 µM (active)
same,Potency,[15],7.94 µM (active)
same,Potency,[16],7.94 µM (active)
same,Potency,[17],7.94 µM (active)
same,Potency,[18],7.94 µM (active)
same,Potency,[19],7.94 µM (active)
same,Potency,[20],7.94 µM (active)
same,Potency,[21],3.98 µM (active)
same,Potency,[22],3.16 µM (active)
same,Potency,[23],7.94 µM (active)
same,Potency,[24],12.6 µM (active)
same,Potency,[25],15.8 µM (active)
same,Potency,[26],inactive
same,outcome,[27],inactive
same,Potency,[28],42.2 µM (active)
same,activation,[29],11.1%
same,Potency,[30],1.33 µM (active)
same,Potency,[31],0.531 µM (active)
same,activation,[32],3.01%
same,max response,[33],-9.83%
same,Potency,[34],6.68 µM (active)
same,Potency,[35],inactive
same,Potency,[36],18.8 µM (active)
same,Potency,[37],31.6 µM (active)
same,outcome,[38],inactive
